The results in this text go back to publication PMC5540273 (PLoS ONE, 2017).

Where only a bound is given, the exact number is not on record here.
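Further: kd values determined as follow-up on hits from a single-replicate KINOMEscan panel screen.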

The first experiment deals with EPHB6.
In general, Kd refers to the free concentration of one partner at which half of the binding sites on the other are occupied at equilibrium, for simple one-to-one binding. A lower Kd goes with a tighter complex. For `Nc1nccc2scc(-c3ccc4c(c3)CCN4C(=O)Cc3ccccc3)c12` [GSK2576924], the Kd was 340 nM. This counts as sub-micromolar.
Still for that read-out and setting: in the case of `COc1cc(Nc2nccc(N3CCC(NC(=O)C(C)c4ccc(Cl)cc4)C3)n2)cc(OC)c1OC` (centres unmarked) [GSK1379757] it was 100 nM; in that of `COc1cc(Nc2nccc(N3CCC(NC(=O)C4COc5ccccc5O4)C3)n2)cc(OC)c1OC` (centres unmarked) [GSK1379761], 110 nM; in that of `Cl.c1ccc(Cn2cnc3cc(Nc4ncnc5ccccc45)ccc32)cc1` [GW272142], 510 nM.
For `C[C@@H]1CC[C@H](C(=O)NC2CCCCC2)CN1c1cc(-c2ccc3c(N)n[nH]c3c2)nc(N)n1` [GSK2291363], the Kd turned out to be 49 nM.

Another experiment has as its system T1, GRK3.
T1 construct: gene ADRBK2
`Nc1nccc2scc(-c3ccc4c(c3)CCN4C(=O)Cc3ccccc3)c12` [GSK2576924]: the Kd was greater than 10000 nM.
The molecule `O=C(Nc1n[nH]c2nc(-c3ccccc3)c(Cl)cc12)C1CC1` [SB-734909] yielded a Kd greater than 10000 nM.
With `Cc1nn2c(=O)cc(N3CCOCC3)nc2n1Cc1cccc(Cl)c1Cl` [GSK2342769], the Kd was greater than 10000 nM.

Another experiment has as its system GSK3A.
In turn, `CCS(=O)c1ccc(-c2coc3ccc(-c4nnc(C)o4)cc23)cc1` (centres unmarked) had a dissociation constant Kd of 260 nM.
Still for that read-out and setting: in the case of `O=C(Nc1n[nH]c2nc(-c3ccccc3)c(Br)cc12)C1CC1` [SB-708998] it was 410 nM; in that of `O=C(Nc1n[nH]c2nc(-c3ccccc3)c(Cl)cc12)C1CC1` [SB-734909], 390 nM; in that of `CCCC(=O)Nc1n[nH]c2ncc(-c3cccc4ccccc34)cc12` [SB-642057], 360 nM.
`Nc1n[nH]c2nnc(-c3ccccc3)c(-c3ccccc3)c12` [GW554060] gave a Kd of 300 nM.
In the case of `COc1ccc(-c2coc3ccc(-c4nnc(SCc5cccc(C#N)c5)o4)cc23)cc1`, the Kd worked out at 150 nM.
